Hits are enriched below; roughly 3% of the tested compounds scored in any of these assays.
PPC-1+TRAIL kill = kills PPC-1 cancer cells in the presence of TRAIL; PPC-1 cells + TRAIL, ATPLite viability luminescence; cell killing (% activity), % at 4 µM or 5 µM; 0.41% of 220,000 active; AID 1443;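 active = cell killing above 50% in the first pass at 4 µM, then a duplicate retest at 5 µM averaging 50% or more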;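 also: plate controls were cells with TRAIL plus DMSO for no effect and medium-only wells lacking cells for full effect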
SENP8 block-1 = blocks the human protease SENP8; 1.2% of 330,000 active; inhibition, % at 10 µM; Q96LD8; purified SENP8, Z-RLRGG-aminoluciferin cleavage, luminescence; in the data active = inhibition above about 50%
Target sequence (Q96LD8 whole entry, looked up): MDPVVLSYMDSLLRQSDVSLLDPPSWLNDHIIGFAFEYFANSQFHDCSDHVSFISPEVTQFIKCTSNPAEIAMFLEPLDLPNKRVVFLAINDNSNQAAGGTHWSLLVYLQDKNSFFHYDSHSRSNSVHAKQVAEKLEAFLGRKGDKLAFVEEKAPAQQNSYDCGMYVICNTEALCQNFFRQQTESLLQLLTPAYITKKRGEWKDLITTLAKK
SENP6 block = blocks the human protease SENP6. Recombinant SENP6 catalytic domain, aminoluciferin luminescence. inhibition, % at 10 µM. 1.8% of 330,000 active. AID 2599;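 active = inhibition above about 50% at the single tested dose, limit read from the data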;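 also: plate controls were DMSO wells with enzyme for no effect and DMSO wells lacking enzyme for full effect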
C8 TRAIL sens = sensitizes caspase-8 expressing cells to TRAIL | NB7+C8 cells + TRAIL, ATPlite viability luminescence | inhibition (viability loss, TRAIL sensitization), % at 10 µM | 1% of 360,000 active | AID 624354;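 active = compounds causing at least 50% loss of cell viability in the single-dose screen, relative to plate controls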
SENP8 block-2 = SENP8 (human) protease inhibition; Q96LD8; recombinant SENP8, Nedd8 substrate fluorescence; inhibition, % at 20 µM; 0.64% of 360,000 active; AID 602440; in the data active = inhibition mostly above about 40%, no sharp cut-off; inactive = mostly below about 27%
SENP7 block = blocks the human protease SENP7; Q9BQF6; recombinant SENP7, Z-RLRGG-aminoluciferin luminescence, 40 min; inhibition, % at 5 µM; 1.5% of 330,000 active; AID 434973;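 active = inhibition above about 50% at the single test dose, limit read from the data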;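 also: plate controls were DMSO with enzyme for no effect and no enzyme buffer wells for full effect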
Target sequence (Q9BQF6 706-1050 limits assumed): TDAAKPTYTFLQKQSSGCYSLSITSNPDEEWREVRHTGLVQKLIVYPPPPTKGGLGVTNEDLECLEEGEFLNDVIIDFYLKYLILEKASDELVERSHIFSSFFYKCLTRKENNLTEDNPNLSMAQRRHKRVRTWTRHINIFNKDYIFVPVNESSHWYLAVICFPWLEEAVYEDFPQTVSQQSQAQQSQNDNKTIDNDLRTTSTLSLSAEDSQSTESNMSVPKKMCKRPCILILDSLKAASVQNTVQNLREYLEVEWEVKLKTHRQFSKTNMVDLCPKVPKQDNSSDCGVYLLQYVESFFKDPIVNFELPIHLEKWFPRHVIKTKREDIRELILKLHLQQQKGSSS
SENP8 confirm = human SENP8 inhibition, confirmed; Recombinant SENP8, Z-RLRGG-aminoluciferin luminescence, 60 min; inhibition, % at 12.5 µM; AID 488912; shares compounds with SENP7 block; 40% of 6,200 active;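 active = mean inhibition across replicates above about 50%, limit read from the data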
SENP6 confirm = confirmation of human SENP6 protease inhibitors; shares compounds with SENP7 block; recombinant SENP6, Z-RLRGG-aminoluciferin luminescence; inhibition, % at 12.5 µM; 58% of 6,200 active; AID 488915
SENP7 conf = confirmation of human SENP7 protease inhibitors; shares compounds with SENP7 block; recombinant SENP7, Z-RLRGG-aminoluciferin luminescence, 40 min; inhibition, % at 12.5 µM; 69% of 6,200 active; AID 488917
Casp3 select = selectivity test for SENP inhibitors: human caspase-3 inhibition; shares compounds with SENP7 block; purified caspase-3, Z-DEVD-aminoluciferin luminescence, 60 min; inhibition, % at 12.5 µM; 60% of 6,200 active; AID 488918;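 active = mean inhibition above about 50%, limit read from the data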;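 also: plate controls were enzyme with DMSO for no effect and wells without caspase-3 for full effect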
Luc interf = interferes with luciferase luminescence in SENP counter-screen | shares compounds with SENP7 block | inhibition, % at 12.5 µM | Pre-incubated SENP8/Z-RLRGG-aminoluciferin, luciferase luminescence interference | 39% of 6,200 active;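 active = mean inhibition above about 50% when retested at one dose, limit read from the data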;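 also: plate controls were DMSO wells with completed reaction for no effect and substrate without enzyme for full effect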
An asterisk follows results filed as active; · = not tested or not shown.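 The calls were made as follows, unless noted: active = mean inhibition above about 50% in the one-dose retest (limit read from the data); inactive = the rest.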

SMILES	PPC-1+TRAIL kill	SENP8 block-1	SENP6 block	C8 TRAIL sens	SENP8 block-2	SENP7 block	SENP8 confirm	SENP6 confirm	SENP7 conf	Casp3 select	Luc interf
Cc1cc(O)c(Sc2ncn[nH]2)cc1NS(=O)(=O)c1ccc(Cl)cc1	·	0	0	-1	18	8	·	·	·	·	·
O=C(COc1ccccc1)Nc1nccs1	37	61*	75*	-3	-4	6	-3	61*	90*	90*	74*
COC(=O)c1ccc(NS(=O)(=O)c2cc(-c3cc(C)no3)ccc2OC)cc1	·	4	17	26	19	-4	·	·	·	·	·
COc1ccc(-c2ccc3ccccc3n2)cc1	43	93*	94*	58*	-417	99*	92*	97*	101*	95*	74*
O=C1c2ccccc2C(=O)C1(CO)c1ccccc1	7	31	56*	3	18	15	38	50*	82*	77*	48
CCOC(=O)c1ccc(Nc2ncccc2[N+](=O)[O-])cc1	15	34	24	8	40	83*	32	39	48	57*	6
Cc1ccsc1/C=C1\CCc2ccccc2C1=O	50	96*	94*	79*	14	99*	100*	101*	104*	100*	96*
CCOC(=O)c1cnc2c(C(=O)OCC)cnn2c1N	1	1	-32	13	-74	4	·	·	·	·	·
COc1ccccc1NC(=O)COC(=O)c1ccccc1OCC(=O)Nc1ccc(SC(F)F)cc1	1	-5	-10	-4	9	-4	·	·	·	·	·
Cc1occc1C(=O)Nc1ccc(Br)cc1F	23	14	56*	0	18	44	18	26	73*	63*	49
CC1(C2CC2)NC(=O)N(CC(=O)Nc2ccc(F)cc2F)C1=O (stereo not drawn)	·	-7	8	-8	9	11	·	·	·	·	·
Clc1ccc2nc(N3CCCCC3)[nH]c2c1	29	27	59*	48	13	52*	48	47	80*	72*	59*
O=C(Nc1cccnc1)c1cc(-c2ccccc2)on1	17	48	75*	8	9	69*	36	49	86*	75*	32
C[C@H](CO)N1C[C@H](C)[C@@H](CN(C)S(=O)(=O)c2cn(C)cn2)OCc2cnnn2CCCC1=O	·	·	·	-8	12	·	·	·	·	·	·
CCCCc1nc2cc(C(=O)NC3CCOC(C)(C)C3)ccc2o1 (stereo not drawn)	·	-12	-12	4	13	80*	-14	-9	-11	-4	-11
Cc1ccc(Cc2c(-c3cccc(Cl)c3)nc3c(C)cc(Br)cn23)cc1	·	·	·	10	5	·	·	·	·	·	·
CCOC(=O)C1CCN(S(=O)(=O)c2ccc(Cl)cc2)CC1	·	-3	-11	6	7	4	·	·	·	·	·
c1cncc(-c2nc(-c3ccc4c(c3)OCO4)cs2)c1	13	50	73*	29	-104	69*	44	69*	87*	61*	13
COc1ccc([N+](=O)[O-])cc1NS(=O)(=O)c1cccc(C(=O)O)c1	-12	-7	-13	-6	19	-4	·	·	·	·	·
COc1ccc(/C(C)=N/OCC(=O)Nc2nc3ccccc3s2)cc1	10	19	-2	17	6	16	·	·	·	·	·
Cc1ccc(NC2=C(N3CCOCC3)C(=O)c3ccccc3C2=O)cc1	4	68*	80*	56*	71*	35	72*	83*	72*	88*	29
Oc1ccccc1/C=N/Nc1nccnc1Cl	27	83*	80*	17	-12	93*	91*	91*	100*	94*	93*
Cc1ccn(-c2ccc(NC(=O)c3cccs3)cc2)n1	·	74*	85*	55*	5	80*	78*	76*	94*	88*	82*
Cc1ccc2nc(SCC(=O)NCCc3ccccc3)nc(=O)n2c1	·	-3	-11	-8	-233	9	·	·	·	·	·
Cc1ccc(NC(=O)c2cnccn2)cc1C	·	39	69*	5	12	71*	66*	61*	83*	84*	63*
SMILES	PPC-1+TRAIL kill	SENP8 block-1	SENP6 block	C8 TRAIL sens	SENP8 block-2	SENP7 block	SENP8 confirm	SENP6 confirm	SENP7 conf	Casp3 select	Luc interf
COc1ccc(-n2c(N)c(C(=O)NCc3ccco3)c3nc4ccccc4nc32)c(OC)c1	0	9	32	-9	-402	9	·	·	·	·	·
CC1=C2C3OC(=O)C(C)C3CCC2(C)C=C(Br)C1=O (stereo not drawn)	·	·	·	17	13	·	·	·	·	·	·
CNc1ccc(C(=O)OCC(=O)NC(=O)NC2CCCC2)cc1[N+](=O)[O-]	·	-16	-24	9	24	-8	·	·	·	·	·
CSc1cccc(NC(=O)/C=C/c2ccccc2)c1	25	16	51*	26	15	49	57*	54*	81*	28	65*
CN(C(=O)c1ccc(NC(=O)c2ccco2)cc1)c1ccccc1	·	61*	81*	22	5	81*	13	69*	87*	88*	72*
CCOC(=O)N/N=C(/c1ccccc1)C1CCCCC1	-6	2	13	2	14	5	·	·	·	·	·
NCc1csc(NC(=O)Nc2cccc(C(F)(F)F)c2)n1	·	·	·	-6	3	·	·	·	·	·	·
O=C(Nc1nc2ccccc2s1)c1ccc(Cl)s1	35	67*	77*	40	-289	82*	14	50	51*	41	17
Clc1ccc(CN=C2Nc3ccccc3CS2)cc1	2	44	69*	6	11	60*	66*	68*	87*	48	80*
Cc1ccc(NC(=O)C(=O)Nc2ccc(C)cn2)nc1	-3	6	-19	2	12	0	·	·	·	·	·
CC(=O)c1sc(NC(=O)c2ccc3c(c2)OCO3)nc1C	·	70*	80*	34	-35	82*	63*	77*	95*	88*	77*
O=C(O)/C=C\C(=O)NCc1cccnc1	-3	4	8	-11	0	2	·	·	·	·	·
O=C(Nc1ccc(C(=O)O)cc1)Nc1ccc(F)cc1F	20	69*	83*	0	5	77*	77*	73*	93*	91*	76*
CCOC(=O)c1c(N)sc(C(=O)Nc2ccccc2)c1C	46	73*	84*	63*	-29	85*	-23	81*	97*	84*	83*

Source: PubChem BioAssay (Sanford-Burnham Center for Chemical Genomics)
